Screening results deposited in PubChem BioAssay by National Center for Advancing Translational Sciences (NCATS).
Sampled rows, rich in hits. Any-hit rate of the full collection: about 13%.
Cycloheximide cs: affects cycloheximide protein synthesis inhibition readout, counter-screen; cell reporter, cycloheximide protein synthesis inhibition counterscreen; max response, %; 300,000 tested, 12% active; AID 2314; in the data active = max response mostly above about 13%, no sharp cut-off; inactive = mostly below about 14%; also: read at 38.3 µM for the half of the compounds with a filed dose; 0% is about no effect
Lassa entry inh: Lassa virus entry inhibition | Lassa virus pseudotype entry inhibition, cell reporter | Potency, µM (doses to about 37.9 µM), without a hit: at the top dose activity change, negative = inhibition, most hits filed as inhibitors | 300,000 tested, 1.2% active; calls by dose curve; tested in HEK293 cells; also: potency is read from the fitted curve at half-maximal effect; % is scaled to controls: 0 for no effect and ±100 for the full control effect; nearly all actives have a fitted effect of over 50% in size
HCV inh: HCV inhibition; Potency, µM (doses to about 41.8 µM), without a hit: at the highest dose activity change, negative = inhibition, usual class: inhibitors; 340,000 tested, 3.4% active; Huh7.5.1 HCVcc-Cre infection, luciferase reporter, 44 h; active = well fitted inhibition curve with a large enough effect; inconclusive = small, poorly fitted or top-dose-only effect, or another doubt; inactive = no such curve, though single readings can be large or run the other way; also: potency is read from the fitted curve at half-maximal effect; % is scaled to controls: 0 for no effect and ±100 for the full control effect
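After 44 h co-culture of compound, cells and HCVcc-Cre (~0.5 moi), substrate is added for 15 min at room temperature and luciferase measured over 15 sec. Cells were seeded at 1,000/well and pre-cultured 4 h.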
FMDV inh: foot and mouth disease virus antiviral activity | FMDV antiviral cell-based qHTS | Potency, µM (highest dose often 57.9 µM), without a hit: top-dose activity change, negative = inhibition, hits mostly inhibitors | 410,000 tested, 1.2% active | AID 1159524; calls by dose curve; tested in HEK293T cells; also: read-out not given here; potency is read from the fitted curve at half-maximal effect; % is scaled to controls: 0 for no effect and ±100 for the full control effect; nearly all actives have a fitted effect of over 45% in size
Shiga inhibitor: Shiga toxin inhibition; Vero cells, Shiga toxin protein synthesis inhibition reporter; inhibition, % at 38.7 µM; 290,000 tested, 9.2% active; AID 2315; in the data active = inhibition mostly above about 28%, no sharp cut-off; inactive = mostly below about 43%; also: 0% is about no effect
Marburg entry inh: blocks Marburg virus binding to or entry into cells | Marburg virus pseudotyped entry inhibition, cell reporter | Potency, µM (series often up to 37.8 µM), without a hit: at the highest dose activity change, negative = inhibition, usual class: inhibitors | 300,000 tested, 1.8% active; calls by dose curve; tested in HEK293 cells; also: potency is read from the fitted curve at half-maximal effect; % is scaled to controls: 0 for no effect and ±100 for the full control effect
* marks the source's active call; other numbers are inactive results; ? = inconclusive; . = no result given; [ ] = dose if it differs, or a comment.

SMILES	Cycloheximide cs	Lassa entry inh	HCV inh	FMDV inh	Shiga inhibitor	Marburg entry inh
CCc1ccc(CN2CCC(n3nccc3NC(=O)c3ccccc3C)CC2)cc1	-7	?	14µM*	-11%	-13	?
CCOc1ccc(/C=N/NC(=O)c2ccc(Cn3cc([N+](=O)[O-])cn3)o2)cc1	23*	?	-14%	5%	51*	12%
Cc1cccc(-c2nc3c(c(SCC(=O)N4CCOCC4)n2)Cc2c(CO)cnc(C)c2O3)c1	5	?	11µM*	-11%	22	?
N#Cc1ccc(Cl)cc1NC(=O)CSc1cccc[n+]1[O-]	.	17%	-8%	2%	.	2%
CCN(CC)CCNC(=O)c1ccc2c(c1NCCO)C(=O)c1ccccc1C2=O	17	.	0.89µM*	-26%	40*	.
N#C/C(=C(/O)c1ccco1)c1nc2ccccc2[nH]1	21	-2%	21%	19%	3	?
Cc1ccccc1N1C(=O)CC1(C#N)c1ccc(OCc2ccccc2)cc1 (centres undefined)	1	10µM*	-29%	-8%	10	?
Cc1ccc(C(=O)COc2ccccc2C(=O)Nc2ccccc2)cc1	1	?	16µM*	?	-20	?
Cc1nc(Nc2ccccc2)sc1C(=O)c1ccc(F)cc1	67*	?	?	50%	143*	-3%
CSC(=Nc1ccccc1)N=C(SCc1ccccc1)N(C)C	.	13µM*	?	?	.	?
O=C(Nc1ccc(Cl)cc1)Nc1csc([N+](=O)[O-])c1	30*	?	?	0%	100*	?
Cc1cc(C)cc(NC(=S)/N=C(\N)Nc2nc(C)c3ccccc3n2)c1	-5	6%	?	?	-7	?
CCOc1ccc(/C=C/C(=O)Nc2ccc(C(N)=O)cc2)cc1OC	4	-17%	5%	-20%	-10	?
CC(CC(=O)Nc1ccc2c(c1)c(=O)n(C)n2-c1ccccc1)c1ccccc1 (centres undefined)	.	.	.	4%	.	.
Cc1ccc(/C=C/C(=O)NCc2cccs2)o1	18*	?	-5%	55%	91*	-13%
COc1ccc(CN2C(=O)C(Cc3ccccc3)Nc3ncnc(N4CCc5ccccc5C4)c32)cc1 (centres undefined)	.	.	-22%	.	.	.
COc1ccccc1N1C(=O)C(Cl)=C(Nc2ccccc2O)C1=O	32*	-7%	-4%	42%	103*	-12%[46.1 µM]
O=c1oc2ccccc2n1Cc1ccccc1	-5	15%[46.1 µM]	14%	-3%	-8	2%[46.1 µM]
Cn1c2ccc(F)cc2c2nnc(SCCN3CCCCC3)nc21	4	-6%[46.1 µM]	11µM*	-7%	12	1%[46.1 µM]
CCOC(=O)c1ccc(N2CCN(c3ccccc3F)CC2)c(NC(=O)Nc2ccc(Cl)c(Cl)c2)c1	.	?	.	25µM*	.	.
Cc1cc(Cl)ccc1N=c1ssnc1Cl	4	-23%	-24%	?	-14	-8%
COc1ccc(-c2cc(C)no2)cc1S(=O)(=O)Nc1c(C)cc(C)cc1C	.	?	.	16%	.	.
COc1ccc(OCC(=O)NC2CCCCCCC2)cc1	27*	7%[46.1 µM]	13%	36%	42*	?
CCOc1ccc2[nH]c3c(NCCc4ccc(OC)c(OC)c4)ncnc3c2c1	1	?	13µM*	-20%	7	?
O=c1c2c3c(sc2ncn1/N=C/c1ccccc1)CCCC3	19*	-7%	-17%	54%	64*	?
SMILES	Cycloheximide cs	Lassa entry inh	HCV inh	FMDV inh	Shiga inhibitor	Marburg entry inh
CN(C)c1ccc(-c2noc(C3CCN(C(=O)Nc4ccc(Cl)cc4)CC3)n2)cc1	16*	-16%[46.1 µM]	?	?	52*	-1%[46.1 µM]
CCOc1ccc(NC(=O)c2nccnc2CO)cc1	46*	-14%	8%	40%	93*	-2%
Cc1ccc(OCC(=O)Nc2cccc(OCc3cc(=O)n4ccccc4n3)c2)cc1C	.	13%[46.1 µM]	.	-19%	.	.
CCOC(=O)/C(=N\Nc1ncnc2ccccc12)c1ccc(OC)cc1	27*	?	5%	-57%	45	?
CN(C(=O)CSc1nnc(-c2cccc(F)c2)n1N)C1CCS(=O)(=O)C1 (centres undefined)	8	8%	19%	12%	-8	8%[46.1 µM]
COc1ccc(CNC(=O)Cn2c(=O)oc3cc(S(=O)(=O)N4CCC(C)CC4)ccc32)cc1	.	?	.	-14%	.	7.1µM*
CNC(=O)OCCSCCS(=O)(=O)c1ccc(Cl)cc1	-3	1%	3%	-7%	23	-8%
CCN(C[C@H]1N[C@@](C)(C(=O)OC)[C@H]2C(=O)N(Cc3ccccc3)C(=O)[C@@H]12)C(=O)c1ccc(C(C)(C)C)cc1	.	.	-5%[8.37 µM]	?	.	.
CN(C(=O)C1CCC(=O)N(Cc2cccc(F)c2)C1)C1CCCCC1 (centres undefined)	87*	-1%[46.1 µM]	11%	23%	121*	24%[46.1 µM]
CC1CC=CC2C1C(=O)N(Cc1ccccc1)C2c1ccc2ccccc2c1-c1ccc(N(C)C)cc1 (centres undefined)	-3	.	.	.	-7	.
COc1ccc(C(=O)NC2CCCc3c2cnn3-c2ccc(C)c(C)c2)c(OC)c1OC (centres undefined)	-1	.	?	?	8	.
COc1ccc(/C=N/NC(=O)c2cccc(Br)c2)cc1COc1ccccn1	14*	-11%	-9%	-2%	11	2%[46.1 µM]
CCCCC(=O)Nc1ccc(C(=O)Nc2ccc3c(c2)OCO3)cc1	9	20%	?	.	53	7%
COc1ccc(OC)c(CNC(=O)C2CCCN(c3ncnc4c3nc3n4CCCCC3)C2)c1 (centres undefined)	-2	7%[46.1 µM]	?	-23%	16	?
COc1ccc(-n2c(C)cc(/C=C3\SC(=S)NC3=O)c2C)cc1	6	.	13%	57%	13	.
Cc1ccc2cc(/C=N/NC(=O)c3ccc(F)cc3)c(Cl)nc2c1	-2	12%	-18%	-15%	-7	1%
O=C(NCc1ccccc1)C(c1ccccc1)n1c(=O)c(-c2ccco2)nc2ccccc21 (centres undefined)	.	.	.	-6%	.	.
COc1ccc(/C(N)=N/OC(=O)CCc2ccccc2)cc1	52*	6%[46.1 µM]	5%	-4%	93*	0%[46.1 µM]
c1cc(-c2cc3cc(N4CCOCC4)ccc3o2)cs1	.	.	-10%	-34%	.	.
CC1(C)Cc2c(cnn2-c2ccc(F)cc2)C(NC(=O)CCN2CCCC2=O)C1 (centres undefined)	30*	.	0%	17%	47*	.
CCOC(=O)c1cc(-c2ccccc2)n(CC(=O)N2CCCC2)c1C	-5	3%	-2%	14%	-23	5%
